# According to ChEMBL document CHEMBL1201862, “PubChem BioAssay data set” (2004):
# About 2,900 (6.6%) of roughly 44,000 sequences were called active. No stated cut-off is given here; in the data, active = GI50 up to about 1.1 µM and inactive = higher. Not all results are given here. Results with a measured potency or affinity are listed apart.
# Test system: MDA-MB-231
row,Substance,GI50
1,"[Bis(aminomethyl)tetramethylenesilane]tetrachloropaltinum(IV), CHEMBL2146189",21 µM
2,"[Bis(aminomethyl)pentamethylenesilane]tetrachloropaltinum(IV), CHEMBL2146204",19.6 µM
3,"CISPLATIN, CHEMBL11359",22.4 µM
4,"[Bis(aminomethyl)tetramethylenesilane]dichloropaltinum(II), CHEMBL2146205",48.6 µM
5,"[Bis(aminomethyl)pentamethylenesilane]dichloropaltinum(II), CHEMBL2146202",2.01 µM
6,"[Bis(aminomethyl)dimethylsilane]tetrachloroplatinum(IV), CHEMBL2146190",60.1 µM
